PubChem BioAssay AID624481 (The Scripps Research Institute Molecular Screening Center, 2012)
Values without a mark were called inactive. Active and inactive are the calls of the source. No stated cut-off is given here; in the data, active means inhibition above about 50%; inactive means the rest.

target: Prolyl endopeptidase-like (Mus musculus) (UniProt Q8C167); test: mouse PREPL enzyme inhibition by screening hits – biochemical, gel-based competitive ABPP, fluorescence, HTS hits, PREPL inhibitor project (AID 624481); settings: purified mouse PREPL, at 20 µM, active compounds read high
Sequence (Q8C167 whole entry, looked up): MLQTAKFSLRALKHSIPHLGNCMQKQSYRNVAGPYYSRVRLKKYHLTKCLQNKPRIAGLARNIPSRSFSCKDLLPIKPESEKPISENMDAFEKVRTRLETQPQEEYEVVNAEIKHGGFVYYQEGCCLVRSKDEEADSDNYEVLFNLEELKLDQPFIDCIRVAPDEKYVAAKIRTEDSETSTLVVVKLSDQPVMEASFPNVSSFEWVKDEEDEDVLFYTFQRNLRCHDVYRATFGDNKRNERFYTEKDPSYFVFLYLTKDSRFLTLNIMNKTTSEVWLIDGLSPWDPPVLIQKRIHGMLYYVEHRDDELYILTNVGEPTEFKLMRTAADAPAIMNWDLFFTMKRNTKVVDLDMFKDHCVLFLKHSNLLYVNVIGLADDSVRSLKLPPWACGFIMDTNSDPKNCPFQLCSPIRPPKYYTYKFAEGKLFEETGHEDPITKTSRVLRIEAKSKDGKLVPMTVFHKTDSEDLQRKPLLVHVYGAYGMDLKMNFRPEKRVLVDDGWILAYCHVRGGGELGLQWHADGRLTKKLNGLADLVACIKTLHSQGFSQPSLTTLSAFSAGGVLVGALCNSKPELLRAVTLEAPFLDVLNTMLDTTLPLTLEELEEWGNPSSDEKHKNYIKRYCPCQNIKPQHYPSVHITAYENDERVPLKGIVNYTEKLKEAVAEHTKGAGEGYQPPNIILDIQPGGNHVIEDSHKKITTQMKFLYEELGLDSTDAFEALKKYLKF

Row | SMILES | inhibition
1 | Brc1ccc(-[n+]2c(-c3ccccc3)cc(-c3ccccc3)cc2-c2ccccc2)cc1 | -32%
2 | C=CCn1c(O)c(C(CC)=NCCc2c[nH]c3ccccc23)c(=O)[nH]c1=O | 43%
3 | O=C(c1ccc2c(c1)N(Cc1ccccc1)CCS2)N1CCC2(CC1)OCCO2 | -19%
4 | C=CCn1c(O)c(C(CC)=NCc2ccc3c(c2)OCO3)c(=O)[nH]c1=O | 32%
5 | COc1ccc2[nH]c(C)c(CCNCc3cn(C)c4ccccc34)c2c1 | 16%
6 | NC(N)=NN=Cc1ccc(N(c2ccccc2)c2ccccc2)cc1 | -64%
7 | CC(C)Cc1[nH]c(=O)c(C#N)c2c1CCC2 | 57% (active)
8 | C1=C(c2c[nH]c3ccccc23)CCNC1 | -17%
9 | O=C(c1ccc2c(c1)N(Cc1ccc(F)cc1)CCS2)N1CCC2(CC1)OCCO2 | -13%
10 | COc1ccc2[nH]c(C)c(CCNCc3cc(OC)c4c(c3)OCO4)c2c1 | -15%
11 | Clc1ccc(C[n+]2c(-c3ccccc3)cc(-c3ccccc3)cc2-c2ccccc2)cc1 | -51%
12 | CCOc1cccc(=NC2CCCCC2)c2c(C)[nH]c(C)c12 | 13%
13 | Cc1ccc(CN2CCSc3ccc(C(=O)N4CCC5(CC4)OCCO5)cc32)cc1 | -8%
14 | Cc1ccc(C[n+]2c(-c3ccc(C)cc3)cc(-c3ccc(C)cc3)cc2-c2ccc(C)cc2)cc1 | 1%
